Our source for the growth values is PubChem BioAssay (NCI).

Molecules are shown by their SMILES. About 83,000 compounds went through this panel and 20% of them were active in at least one assay; those are over-represented in the sample as a whole.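 A percent growth of 40 corresponds to 60% growth inhibition; 0 means no net growth; -100 means all cells died. Active threshold: below 10.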 Values without a mark were called inactive. Calls of active or inactive are those of the source.

What all share (assay): NCI-60 one-dose screen, 48 h (100 = growth as untreated, 0 = no growth, -100 = all killed)
One assay deals with SK-MEL-2 melanoma. As to conditions: 10 µM.
The next assay concerns EKVX NSCLC. As to conditions: 10 µM unless noted.
The test system of a further assay is SN12C renal. As to conditions: 10 µM unless noted.
A further assay concerns UO-31 renal. As to conditions: 10 µM unless noted.
In another assay the test system is TK-10 renal. As to conditions: 10 µM unless noted.
For a further assay, the system named is ACHN renal. As to conditions: 10 µM unless noted.
The subject of another assay is A498 renal. As to conditions: 10 µM unless noted.
Another assay deals with CCRF-CEM leukemia. As to conditions: 10 µM unless noted.
The next assay relates to MOLT-4 leukemia. As to conditions: 10 µM unless noted.
A further assay has as its system SR leukemia. As to conditions: 10 µM unless noted.
A further assay deals with OVCAR-8 ovarian. As to conditions: 10 µM unless noted.
For the next assay, the system named is OVCAR-5 ovarian. As to conditions: 10 µM unless noted.
Another assay deals with OVCAR-4 ovarian. As to conditions: 10 µM unless noted.
The test system of a further assay is SK-OV-3 ovarian. As to conditions: 10 µM unless noted.
The subject of the next assay is IGROV1 ovarian. As to conditions: 10 µM unless noted.
For a further assay, the system named is OVCAR-3 ovarian. As to conditions: 10 µM unless noted.
Another assay has as its system HS 578T breast. As to conditions: 10 µM.
A further assay relates to NCI/ADR-RES ovarian. As to conditions: 10 µM unless noted.
The next assay deals with RPMI-8226 leukemia. As to conditions: 10 µM unless noted.
The next assay deals with CAKI-1 renal. As to conditions: 10 µM unless noted.

Take `O=C(Nc1ccc(C(=O)Nc2ccc(C3=NCCCN3)cc2)cc1)Nc1ccc(C2=NCCCN2)cc1`: the growth in the assay with SK-MEL-2 melanoma was 62.8%; with EKVX NSCLC, 61.4%; in the assay with SN12C renal it was 91.6%; with UO-31 renal, 82.6%; in the assay with TK-10 renal, 96.7%; in the assay on ACHN renal, 86%. For the same molecule, the growth is 119% with A498 renal; 70.9% in the assay on CCRF-CEM leukemia; 81.5% in the assay on MOLT-4 leukemia; 44.5% in the assay on SR leukemia; 57.4% in the assay with OVCAR-8 ovarian; 93.2% in the assay with OVCAR-5 ovarian. The growth was 65.5% in the assay with OVCAR-4 ovarian; 97.8% with SK-OV-3 ovarian; 99.7% in the assay on IGROV1 ovarian; 103% in the assay on OVCAR-3 ovarian; 91.3% with HS 578T breast; 86.5% in the assay on NCI/ADR-RES ovarian.
As for `O=C(Cn1c(=O)ccn(CCCCCCCCOc2ccc(Br)cc2)c1=O)Nc1ccc(Oc2ccc(Cl)cc2)cc1`, the growth in the assay on SK-MEL-2 melanoma is 71%; in the assay on EKVX NSCLC, 50.6%; in the assay on SN12C renal it was 67.1%; in the assay on UO-31 renal, 32.7%; in the assay with ACHN renal it was 69.1%; in the assay on A498 renal, 54.8%. Moreover, the growth with CCRF-CEM leukemia is 54.6%; with MOLT-4 leukemia, 47.6%; in the assay on SR leukemia it was 28.7%; in the assay with RPMI-8226 leukemia, 34.2%; in the assay with OVCAR-8 ovarian it was 63.9%; in the assay on OVCAR-5 ovarian it was 108%. Further, the growth in the assay on OVCAR-4 ovarian was 53.4%; in the assay with SK-OV-3 ovarian it was 65.3%; in the assay with IGROV1 ovarian, 77.2%; in the assay with OVCAR-3 ovarian, 83.7%; with HS 578T breast, 81.8%; in the assay on NCI/ADR-RES ovarian it was 42.7%.
With `N#Cc1c(NC(=O)c2cccs2)[n+]([O-])c2ccc(F)cc2[n+]1[O-]`, the growth with SK-MEL-2 melanoma is 92.9%; with EKVX NSCLC, 86.4%; in the assay on SN12C renal it was 98.3%; in the assay on TK-10 renal it was 117%; in the assay with ACHN renal, 89%; with CAKI-1 renal it was 90.7%. In addition, the growth in the assay with CCRF-CEM leukemia was 77.7%; in the assay with MOLT-4 leukemia, 90.2%; with SR leukemia, 77%; with RPMI-8226 leukemia it was 93.2%; in the assay with OVCAR-8 ovarian it was 95.6%; in the assay with OVCAR-5 ovarian it was 108%. Moreover, the growth with OVCAR-4 ovarian was 85.7%; in the assay with SK-OV-3 ovarian, 82.6%; in the assay on IGROV1 ovarian, 68.9%; with OVCAR-3 ovarian, 98.3%; in the assay on NCI/ADR-RES ovarian, 111%.
On to `O=C(N/N=C/c1ccc(Cl)cc1)c1cc(-c2cc3ccccc3o2)nn1-c1ccccc1`, for which the growth with SK-MEL-2 melanoma was 91.2%; in the assay on EKVX NSCLC it was 89.6%; in the assay with SN12C renal it was 94.9%; in the assay with TK-10 renal it was 94.8%; with ACHN renal, 93.5%; in the assay on CAKI-1 renal, 100%. Further, the growth in the assay with CCRF-CEM leukemia is 95.6%; with MOLT-4 leukemia, 78%; in the assay on SR leukemia, 87.9%; with OVCAR-8 ovarian, 93.7%; in the assay on OVCAR-5 ovarian, 101%; with OVCAR-4 ovarian, 87.3%. Further, the growth with SK-OV-3 ovarian was 94%; in the assay on IGROV1 ovarian it was 65.9%; in the assay with OVCAR-3 ovarian, 106%; with NCI/ADR-RES ovarian, 93.4%.
Turning to `O=C1CSC(c2c(F)cccc2Cl)N1NC(=O)C(O)(c1ccccc1)c1ccccc1` (configuration not stated), the growth in the assay with SK-MEL-2 melanoma was 103%; in the assay with EKVX NSCLC it was 95.2%; in the assay with SN12C renal, 93.8%; with TK-10 renal it was 113%; in the assay with ACHN renal, 99.9%; with CAKI-1 renal, 93.3%. The growth was 102% with A498 renal; 97% in the assay with CCRF-CEM leukemia; 74% in the assay on MOLT-4 leukemia; 95.5% in the assay on SR leukemia; 94% with RPMI-8226 leukemia; 98.3% in the assay with OVCAR-8 ovarian. The growth with OVCAR-5 ovarian is 103%; in the assay on OVCAR-4 ovarian, 97.4%; with SK-OV-3 ovarian, 101%; in the assay on IGROV1 ovarian it was 72%; in the assay with OVCAR-3 ovarian it was 100%; with HS 578T breast it was 90.1%. For the same molecule, the growth in the assay on NCI/ADR-RES ovarian is 95.4%.
`COc1ccc(-c2cc3c(oc2=O)-c2ccccc2OC3OC(C)=O)cc1` (configuration not stated): the growth is 100% in the assay with SK-MEL-2 melanoma; 73.2% with EKVX NSCLC; 91.5% in the assay on SN12C renal; 104% with TK-10 renal; 102% in the assay with ACHN renal; 113% in the assay with CAKI-1 renal. Also, the growth in the assay on A498 renal is 100%; in the assay with CCRF-CEM leukemia it was -25.9% (active); in the assay on MOLT-4 leukemia, 72.4%; in the assay with SR leukemia it was 80.7%; in the assay with RPMI-8226 leukemia it was 83.1%; in the assay on OVCAR-8 ovarian, 107%. Further, the growth in the assay on OVCAR-5 ovarian is 111%; with OVCAR-4 ovarian, 90.7%; in the assay with SK-OV-3 ovarian it was 93.4%; in the assay with IGROV1 ovarian, 103%; with OVCAR-3 ovarian, 109%; in the assay with HS 578T breast, 89%. Moreover, the growth with NCI/ADR-RES ovarian was 93.8%.
As to `Nc1c2c(c(O)c3c1=C(CO)C=N3)=NCCS2=O` (configuration not stated), the growth with SK-MEL-2 melanoma was -51.3% (active); in the assay on EKVX NSCLC, -43.1% (active); in the assay with UO-31 renal, -66.8% (active); in the assay with TK-10 renal, 117%; in the assay with ACHN renal, -18.8% (active); in the assay with A498 renal it was -45.6% (active). Besides, the growth was 4.74% (active) with CCRF-CEM leukemia; -33.8% (active) in the assay with MOLT-4 leukemia; 3.82% (active) in the assay with SR leukemia; 20.7% in the assay with RPMI-8226 leukemia; -18.8% (active) in the assay on OVCAR-8 ovarian; -61.6% (active) in the assay on OVCAR-5 ovarian. Also, the growth is -96.7% (active) in the assay on OVCAR-4 ovarian; 77% in the assay with SK-OV-3 ovarian; -15.2% (active) in the assay on IGROV1 ovarian; -51.5% (active) with OVCAR-3 ovarian; 1.72% (active) in the assay with HS 578T breast; 0.866% (active) with NCI/ADR-RES ovarian.
As for `CC(=O)OC1Oc2ccccc2-c2oc(=O)c(-c3cc4ccc(N(C)C)cc4oc3=O)cc21` (configuration not stated), the growth in the assay on SK-MEL-2 melanoma is 46.7%; in the assay on EKVX NSCLC, 35.3%; with SN12C renal it was 72%; in the assay with TK-10 renal, 12.2%; in the assay on ACHN renal it was 47.4%; with CAKI-1 renal it was 46.1%. Moreover, the growth with A498 renal was 14.2%; in the assay on MOLT-4 leukemia, -28.3% (active); with SR leukemia it was -19.9% (active); with RPMI-8226 leukemia, -20.5% (active); in the assay with OVCAR-8 ovarian it was 37.1%; in the assay on OVCAR-5 ovarian, 26.3%. The growth in the assay on OVCAR-4 ovarian was 39.1%; in the assay with SK-OV-3 ovarian, 48.1%; with OVCAR-3 ovarian, 43%; in the assay with HS 578T breast, -3.16% (active); with NCI/ADR-RES ovarian, 38.9%.
